Compounds with a hit are over-represented: about 3% of the library has one in this group of screens.
MITF act = activators of MITF-driven TRPM1 promoter reporter, primary screen, cell-based, SK-MEL-5, luciferase, single point; SK-MEL-5 TRPM1-promoter luciferase, 24 h; % of positive control, neutral wells = 0; activation, % at 12.5 µM; hit rate 0.75% among 300,000; AID 588334, 2011;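 active = mean activation of at least 80% with every replicate also reaching 80%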;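 note: 0% = neutral control wells and 100% = parthenolide positive control wells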
Wnt bcat act = Wnt/beta-catenin pathway activators, primary screen, cell-based, plate reader, single point. activation, % at 9.35 µM. AID 743398, 2014. Wnt/beta-catenin reporter cell assay, activator. hit rate 1.2% among 300,000; in the data active = activation above about 30%, passing the limit was not always enough;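 note: 0% = neutral control wells and 100% = positive control wells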
esBAF inh = Bmi1 luciferase reporter increase in mESCs, primary screen, esBAF inhibitor project, mouse ES cells, Bmi1 luciferase knock-in, single point; 24 h; 100% = twice the neutral-well signal; AID 602393, 2012; reporter increase, % at 12.5 µM; hit rate 2% among 350,000; in the data active = activation above about 40%;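 note: 0% = median of the plate's neutral control wells and 100% = double that signal; a rise in the Bmi1 reporter signal indicates esBAF inhibition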
Statin myotox sup = suppressors of statin myotoxicity in C2C12 myotubes, primary screen, cell-based, single point, plate reader | rescue of ATP level, % at 7.49 µM | C2C12 myotubes + simvastatin, ATP luminescence, 48 h; scaled: DMSO 0, geranylgeraniol control 100 | AID 602340, 2012 | hit rate 0.78% among 330,000;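 active = mean ATP rescue above about 67%, or every replicate alone reaching that limit, limit read from the data, passing the limit was not always enough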;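 note: myotubes were challenged with 10 µM simvastatin during compound exposure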
* hit, by the source's call; ? = inconclusive; / = not tested or not shown.

SMILES	MITF act	Wnt bcat act	esBAF inh	Statin myotox sup
CCC(C(=O)NC1CCCC1)N(C(=O)Cn1nnc(-c2ccc(OC)c(OC)c2)n1)c1cccc(O)c1 (centres undefined)	1	0	6	139*
COc1ccc(N=Nc2c(N)nn(C)c2N)cc1	55	9	44*	-6
Cc1ccc(C(=O)COC(=O)c2cccc(O)c2)s1	54	40*	62*	7
COc1cc(OC)cc(C(=O)Nc2nnc(NC(=S)Nc3ccccc3)s2)c1	-2	/	/	/
CN(C)C(=O)c1cccc(-c2ccc3c(c2)[C@H]2[C@H](CCN2C(=O)c2ccccc2F)[C@H](CO)N3)c1	/	/	11	14
COc1ccc(/C=C2\CCn3c2nc2cc(C(=O)O)ccc2c3=O)cc1OC	15	-1	2	6
O=C(/C=C/c1ccc(F)cc1)NCCC1=CCCCC1	/	65*	78*	-17
Cn1c(-c2ccc(F)cc2)cnc1SCC(=O)N1CCCc2ccccc21	18	5	-2	-2
Cc1snc2sc(C(=O)c3ccc(Br)cc3)c(N)c12	88*	/	/	/
CCCNC(=O)N1C[C@H](C)[C@H](OC)CN(C)C(=O)c2cc(NS(C)(=O)=O)ccc2OC[C@@H]1C	/	/	3	3
CCc1ccc2[nH]c(C(=O)Nc3ccc(F)cc3Br)cc2c1	-15	1	2	-16
Cc1ccc(NC(=S)NC(=O)C2CCCC2)cc1C	114*	27	/	/
O=C(CCSCc1ccccc1F)NCCc1ccccc1	6	38*	5	5
C[C@@H]1CN([C@H](C)CO)C(=O)c2cc(NC(=O)CCN3CCOCC3)ccc2O[C@H]1CN(C)C	/	/	-3	19
CO[C@@H]1CN(C)C(=O)c2cc(NC(=O)NC(C)C)ccc2OC[C@@H](C)N(Cc2cncnc2)C[C@@H]1C	/	/	2	-9
C[C@@H]1CN([C@@H](C)CO)C(=O)c2cc(C#CCN(C)C)cnc2O[C@@H]1CN(C)S(C)(=O)=O	/	/	3	-6
Cc1noc(C)c1NC(=O)Nc1ccc2c(c1)C(=O)N([C@H](C)CO)C[C@@H](C)[C@H](CN(C)Cc1ccc3c(c1)OCO3)OCCCC[C@@H](C)O2	/	/	2	/
S=C(NN=C(C1CC1)C1CC1)Nc1ccccc1	30	-2	32	142*
O=C1c2ccccc2NC(c2ccccn2)N1c1ccc(Cl)cc1 (centres undefined)	76	/	61*	-1
O=C1CCN(Cc2ccccc2)CCN1CCSc1ccccc1	61	27	61*	5
O=c1c2c([nH]c3ccc(Br)cc13)CCCC2	-4	/	-1	126*
Cc1ccc(-c2csc(-c3ccncc3)n2)cc1	59	11	/	/
Cc1sc2nc3c4ccccc4c(NCc4ccco4)nn3c(=O)c2c1C	85*	/	/	/
Cc1ccc(S(=O)(=O)N(C)C[C@H]2Oc3ccc(NC(=O)Cc4ccccc4)cc3CC(=O)N([C@@H](C)CO)C[C@@H]2C)cc1	/	/	3	85*
N/C(=N\OC(=O)c1ccc2ccccc2c1)c1ccccn1	-32	-26	-86	-20
SMILES	MITF act	Wnt bcat act	esBAF inh	Statin myotox sup
CCN1C(=S)SC(=O)C1=C1C=C(C)N(Cc2ccco2)C(C)=C1	57	19	72*	21
COc1cccc(-c2cc(C(=O)NC3CCCC3)no2)c1	54	/	/	/
S=C(Nc1ccccc1)Nc1nccs1	56	10	60*	2
C[C@@H]1CN([C@H](C)CO)C(=O)Cc2cc(NC(=O)Cn3cnnn3)ccc2O[C@@H]1CN(C)CC1CCCCC1	/	/	1	30
Cc1cccc(OCC(=O)O/N=C(\N)c2ccccn2)c1C	?	20	72*	36
O=C([C@@H]1[C@@H](CO)[C@@H]2Cn3c(ccc(C4=CCCCC4)c3=O)[C@H]1N2)N1CCCCC1	/	/	-1	-3
CC(=O)Nc1c(O)nc(SCC(=O)Nc2cccc(C)c2)[nH]c1=O	3	/	-1	5
O=C(Nc1ccc(C2SCCS2)cc1)c1ccccc1	/	49*	/	/
COc1ccc(NC(=O)NCCC2=CCCCC2)cc1	56	52*	/	/
CN(C)C(=O)COc1ncnc2sc(-c3ccccc3)cc12	36	3	30	0
COc1cc(/C=C/C(=O)OCC(=O)NCCc2ccccc2)cc(OC)c1OC	2	41*	/	/
COC(=O)c1c(C(=O)OC)c2cc(C)ccn2c1Cl	-5	/	0	101*
FC(F)(F)c1ccc(CN2C[C@@H]3C(c4ccc(C(F)(F)F)cc4)C4(c5cccnc5)CC3(C4)[C@H]2c2ccccc2)cc1 (some centres undefined)	-4	-17	2	119*
COc1ccc(C#Cc2ccc3c(c2)O[C@H](CN(C)C(=O)Nc2cccc(OC)c2)[C@H](C)CN([C@H](C)CO)S3(=O)=O)cc1	/	/	8	92*
COc1ccc(C2CC(c3cccs3)=NN2C(=O)CSc2nnnn2C)cc1OC (centres undefined)	-15	-3	/	/
CCN(CC)c1nc(C#N)cc(-c2ccc(OC)cc2)n1	-27	/	4	109*
COc1ccccc1NC(=O)N[C@H]1CC[C@H](CCn2cc(C3(O)CCCC3)nn2)O[C@@H]1CO	/	/	2	-12
C[C@@H]1CCCCO[C@@H](CN(C)Cc2ccc(C(F)(F)F)cc2)[C@@H](C)CN([C@@H](C)CO)C(=O)c2cc(NC(=O)CCCN(C)C)ccc2O1	/	/	-11	/
C[C@H]1CN([C@@H](C)CO)C(=O)c2cc(NC(=O)NC3CCCCC3)ccc2O[C@H]1CN(C)S(=O)(=O)c1ccccc1	/	/	-2	-13
C/C(=N\NC(=O)c1c[nH]c2ccccc12)c1ccco1	19	-1	51*	9
CCN(CC)c1ccc(/C=N/NC(=O)c2ccoc2C)c(O)c1	-16	47*	/	/
O=C1CCC(=O)N1c1ccc(CSc2nc3ccccc3[nH]2)cc1	/	/	42*	-17
COc1ccc(-c2csc(-c3cccnc3)n2)cc1C	76	10	51*	-8
CCCCn1cnc2sc(-c3ccccc3)cc2c1=O	91*	/	/	/
C#Cc1cccc(NC(=O)c2ccc(Cl)cc2Cl)c1	94*	22	53*	2
SMILES	MITF act	Wnt bcat act	esBAF inh	Statin myotox sup
COc1cccc(-c2nc3n(n2)CCc2ccccc2-3)c1	/	64*	36	5
CCN1[C@@H]2c3ccc(-c4ccccc4)c(=O)n3C[C@H]1[C@H](CO)[C@H]2C(=O)NCCCN1CCOCC1	/	/	-6	-44
C[C@H]1CN([C@@H](C)CO)C(=O)c2cc(NS(C)(=O)=O)ccc2O[C@H]1CN(C)Cc1ccncc1	/	/	-1	-5
O=C(C[C@@H]1C[C@H]2c3cc(NC(=O)NC4CCCC4)ccc3O[C@H]2[C@@H](CO)O1)NCc1cccc(F)c1	/	/	2	-1
CCN(CC)S(=O)(=O)c1ccc(NC(=O)c2ccccn2)cc1	69	22	48*	-9
O=C(Nc1ccc2c(c1)oc1ccccc12)c1ccncc1	/	?	32	-10
CNC[C@H]1Oc2ncc(C#CC3CCCC3)cc2C(=O)N([C@H](C)CO)C[C@H]1C	/	/	1	28

Assay outcomes as filed in PubChem.
